Data on four molecules can be found in PubChem BioAssay (NCATS).

Records with an inconclusive call do not appear. The source made the active and inactive calls. Calls come from the whole dose curve; as a rule, active = well fitted curve in the direction sought with a large enough effect; inconclusive = small, poorly fitted or top-dose-only effect, or another doubt; inactive = no such curve, though single readings can be large; an effect the other way counts as inactive or inconclusive.

The subject of assay [1] is Zika virus NS2B-NS3 protease (unlinked complex). Kind of assay: Primary screen GU Rhodamine qHTS for Zika virus inhibitors: Unlinked NS2B-NS3 protease assay (AID 1347159). Note: % is set by controls: 0 for no effect and ±100 for the full control effect; nearly all actives have a fitted effect of over 60% in size. In outline:
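Percent inhibition derives from the 15-min fluorescence change (ex 480, em 540 nm), normalized to no-enzyme and no-inhibitor wells. Reactions contained 25 nM NS2B-NS3 complex and 1.5 microM substrate in 10 mM Tris-HCl pH 8.0.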
(Quantitative high-throughput screening tests each substance at several concentrations.)

Assay [2] concerns Zika virus NS2B-NS3 protease (linked construct). Kind of assay: Primary screen NINDS Rhodamine qHTS for Zika virus inhibitors (AID 1347160). Note: nearly all actives have a fitted effect of over 55% in size. The essentials: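 In 10 mM Tris-HCl pH 8.0 containing 0.01% Tween 20, linked NS2B-NS3 protease (25 nM final) is exposed to test compounds for 15 min. Cleavage of 1.5 microM Rhodamine110 substrate is tracked by fluorescence over 15 min.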
For assay [3], the target named is Glutathione peroxidase 1 (Homo sapiens) (UniProt P07203). Kind of assay: Primary qHTS Assay for Inhibitors of Recombinant Selenoprotein Glutathione Peroxidase 1 (GPX1) (AID 1845191). Note: % is set by controls: 0 for no effect and ±100 for the full control effect; nearly all actives have a fitted effect of over 65% in size. The essentials:
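10 nM GPX1 + cpd, 30 min RT; start w/ 1 mM GSH, 0.5 mM cumene hydroperoxide, 0.5 mM NADPH, 100 nM GR, 0.01% BSA; buffer 50 mM Tris-HCl pH 7.5, 2 mM EDTA, 150 mM NaCl; Fl 340/450, 0 & 15 min.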

Assay [4] has as its target Phospholipid hydroperoxide glutathione peroxidase GPX4 (Homo sapiens) (UniProt P36969). Kind of assay: Primary qHTS Assay for Inhibitors of Recombinant Selenoprotein Glutathione Peroxidase 4 (GPX4) (AID 1845192). Note: % is set by controls: 0 for no effect and ±100 for the full control effect; nearly all actives have a fitted effect of over 65% in size. In outline: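 NADPH consumption, followed by fluorescence at 340/450 nm between 0 and 15 min, reports GPX4 activity via coupled glutathione reductase (100 nM). Enzyme 200 nM was pre-exposed to compound 30 min; 0.5 mM cumene hydroperoxide and 1 mM GSH served as substrates.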

Assay [5] deals with Luciferin 4-monooxygenase (Photinus pyralis) (UniProt P08659). Kind of assay: Primary firefly luciferase (FLuc) qHTS assay for identification of artifact compounds. (AID 1845220).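 For activity change, negative = inhibition: plate controls were DMSO vehicle for no effect and no enzyme for full effect.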 Note: nearly all actives have a fitted effect of over 60% in size. Particulars: outcome: dose series up to 54.1 µM unless noted. The essentials:
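Cell-free, 1536-well qHTS. Buffer pH 7.6 with 0.01% Tween-20 and 0.05% BSA; 10 uM D-luciferin, 10 uM ATP; 10 nM P. pyralis luciferase; luminescence after 5 min.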

The nature of assay [6]: Primary fluorescence-based thiol-reactive (MSTI) qHTS assay for identification of artifact compounds. (AID 1845221).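 Note: thiol-reactive compounds lower the probe fluorescence signal; nearly all actives have a fitted effect of over 65% in size.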 The essentials: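 qHTS titration of compound; 4 uM MSTI, PBS pH 7.4, 2% DMSO; 1 h RT, dark; fluorescence 525/598 nm; normalized to Acetyl-MSTI and MSTI; 4-parameter Hill fit.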
For assay [7], the system named is Nanoluciferase (engineered Oplophorus gracilirostris luciferase). Kind of assay: Primary Nanoluciferase (NLuc) qHTS assay for identification of artifact compounds. (AID 1845222).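 Note: 0% = DMSO and -100% = no enzyme.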 The essentials: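 Compounds are pinned into diluted (1:55) conditioned medium of NLuc-expressing S16 cells and held 15 min at room temperature protected from light. Nano-Glo substrate follows, and luminescence is read 5 min later.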

The test system of the next assay is CRL-7250. Kind of assay: Cytotoxic Profiling of Annotated Libraries Using Quantitative High-Throughput Screening (AID 1296008). For max response: % is set by controls: 0 for no effect and ±100 for the full control effect. Note: nearly all actives have a fitted effect of over 60% in size. Note: potency is the fitted concentration of half-maximal effect. Particulars: Five cell lines viability, CellTiter-Glo ATP luminescence, 48-72 h; max response: hits give low values. In outline: (§1)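 Cytotoxicity was measured as CellTiter-Glo ATP luminescence, read after 10 min at room temperature. Compound treatment of the cells lasted 48 or 72 hr at 37 degrees Celsius in a qHTS format.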
In general terms: In ATP-based viability assays light output follows the ATP content of the culture.

The test system of another assay is NIH3T3. The description is as above. Conditions: Five cell lines viability, CellTiter-Glo ATP luminescence, 48-72 h; max response: hits give low values. In outline: as §1
The test system of another assay is C33A. Kind of assay: Primary qHTS to identify gynecologic anti-cancer compounds using libraries of approved drugs and bioactive compounds (AID 1345084). For activity change, negative = cytotoxicity: % is set by controls: 0 for no effect and ±100 for the full control effect. Note: nearly all actives have a fitted effect of over 55% in size. Note: potency is the fitted concentration of half-maximal effect. Conditions: Gynecologic cancer cell panel viability, ATPlite luminescence, 48 h; series mostly up to 57.5 µM. In outline: (§2)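 Cells, 1,000 per well, were allowed to settle for 16 h at 37 C before compound addition. Five concentrations were tested for 48 h, and viability was read by ATPlite luminescence after 15 min at room temperature.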

The test system of another assay is CAOV3. The description is as above. Particulars: Gynecologic cancer cell panel viability, ATPlite luminescence, 48 h; series mostly up to 57.5 µM. In outline: as §2
A further assay concerns CASKI. Described as above. Conditions: Gynecologic cancer cell panel viability, ATPlite luminescence, 48 h; series mostly up to 57.5 µM. In outline: as §2
In the next assay the test system is Es-2. The assay is described as above. Particulars: Gynecologic cancer cell panel viability, ATPlite luminescence, 48 h; series mostly up to 57.5 µM. In outline:
as §2

The next assay has as its system JEG-3. The assay is described as above. Particulars: Gynecologic cancer cell panel viability, ATPlite luminescence, 48 h; series mostly up to 57.5 µM. The essentials:
as §2

The test system of another assay is OV90. Described as above. Particulars: Gynecologic cancer cell panel viability, ATPlite luminescence, 48 h; series mostly up to 57.5 µM. In outline:
as §2

Another assay deals with Tov-21-G. Described as above. Particulars: Gynecologic cancer cell panel viability, ATPlite luminescence, 48 h; series mostly up to 57.5 µM. The essentials:
as §2

A further assay deals with Tov112D. Described as above. Conditions: Gynecologic cancer cell panel viability, ATPlite luminescence, 48 h; series mostly up to 57.5 µM. In outline:
as §2

The target of assay [8] is Calcium and integrin-binding protein 1 (Homo sapiens) (UniProt Q99828). Kind of assay: Primary qHTS for Identification of Calcium Integrin Binding Protein 1 (CIB1) Competitor (AID 1508620).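 Note: GST tagged CIB1 binding a fluorescein labelled alphaIIb integrin peptide tracer; top concentration of the series differs between compounds; % is set by controls: 0 for no effect and ±100 for the full control effect.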 The essentials: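 CIB1-GST (1 uM final) and compound incubated 15 min at room temperature before adding FITC-alphaIIb peptide tracer (100 nM final). Competition for binding read by fluorescence polarization (ex 480, em 540) after another 15 min at room temperature.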
Sequence of Calcium and integrin-binding protein 1 (Homo sapiens) (Q99828 whole entry, looked up): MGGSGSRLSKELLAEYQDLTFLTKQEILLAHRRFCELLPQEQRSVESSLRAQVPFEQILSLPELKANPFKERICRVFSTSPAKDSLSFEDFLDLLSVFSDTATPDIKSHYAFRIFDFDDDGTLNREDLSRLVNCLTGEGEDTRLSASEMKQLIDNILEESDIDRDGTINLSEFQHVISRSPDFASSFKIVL

Another assay deals with Hek293T. Kind of assay: Primary qHTS to identify gynecologic anti-cancer compounds using libraries of approved drugs and bioactive compounds (AID 1345084). For activity change, negative = cytotoxicity: % is set by controls: 0 for no effect and ±100 for the full control effect. Note: nearly all actives have a fitted effect of over 55% in size. Note: potency is the fitted concentration of half-maximal effect. Particulars: Gynecologic cancer cell panel viability, ATPlite luminescence, 48 h, control line for the selectivity index; series mostly up to 57.5 µM. In outline: as §2
Another assay deals with PA-1. Described as above. Particulars: Gynecologic cancer cell panel viability, ATPlite luminescence, 48 h; series mostly up to 57.5 µM. In outline: as §2

Sequence of Phospholipid hydroperoxide glutathione peroxidase GPX4 (Homo sapiens) (P36969 whole entry, looked up): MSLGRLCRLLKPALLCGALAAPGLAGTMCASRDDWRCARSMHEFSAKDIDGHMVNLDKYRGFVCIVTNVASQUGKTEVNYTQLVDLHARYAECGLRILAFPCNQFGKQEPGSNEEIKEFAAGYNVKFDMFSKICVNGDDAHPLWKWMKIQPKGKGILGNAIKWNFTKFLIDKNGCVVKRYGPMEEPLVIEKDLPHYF
Sequence of Glutathione peroxidase 1 (Homo sapiens) (P07203 whole entry, looked up): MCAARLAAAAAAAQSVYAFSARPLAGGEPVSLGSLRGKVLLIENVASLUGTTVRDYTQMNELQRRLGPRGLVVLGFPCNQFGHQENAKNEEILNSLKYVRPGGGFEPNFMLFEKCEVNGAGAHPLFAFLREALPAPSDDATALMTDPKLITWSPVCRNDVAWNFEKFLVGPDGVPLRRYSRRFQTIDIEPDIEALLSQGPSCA

Take `CO[C@@H]1[C@@H](O)[C@@H](O[C@H]2CC[C@]3(C=O)C4CC[C@]5(C)[C@@H](C6=CC(=O)OC6)CC[C@]5(O)[C@@H]4CC[C@H]3C2)O[C@@H](C)[C@H]1O[C@@H]1O[C@H](CO[C@@H]2O[C@H](CO)[C@@H](O)[C@H](O)[C@H]2O)[C@@H](O)[C@H](O)[C@H]1O` (stereo partly specified): the Potency result in assay [1], in assay [2], in assay [3] and in assay [4] was “inactive” each time. In addition, the activity change, negative = inhibition in assay [5] is -6.08% [at 11.6 µM] (inactive). Moreover, the activity change, negative = thiol reactive in assay [6] was 52.3% [at 11.5 µM] (inactive). The activity, negative = inhibition in [7] was 1.53% [at 11.6 µM] (inactive). Besides, the Potency was 2.19 µM (active) with CRL-7250; 3.55 µM (active) with C33A; 2 µM (active) in the assay on Es-2; 3.55 µM (active) in the assay with Tov-21-G; 2.51 µM (active) with Tov112D. The molecule was called inactive in the assay on NIH3T3. Further, the activity change, negative = cytotoxicity is -17.5% [at 11.6 µM] (inactive) with CAOV3, 13.6% [at 11.6 µM] (inactive) in the assay with CASKI, -2.75% [at 11.6 µM] (inactive) in the assay with JEG-3 and 8.02% [at 11.6 µM] (inactive) in the assay with OV90.
For the molecule `C[C@]12CC[C@H](O)CC1=CC[C@@H]1C2CC[C@]2(C)[C@@H](C3=CC(=O)OC3)CC[C@]12O` (stereo partly specified), the Potency entry in [1], in assay [2], in assay [8], in assay [3], in [4] and in [6] was “inactive” throughout. Moreover, the Potency entry (in assay [7]; in the assay on CASKI) was “inactive” each time. In addition, the molecule was called inactive in assay [5]. Further, the Potency is 5.08 µM (active) with CRL-7250, 11.2 µM (active) in the assay on Es-2, 10 µM (active) in the assay on Tov-21-G and 7.08 µM (active) in the assay on Tov112D. In addition, the max response in the assay on NIH3T3 is -1.39% (inactive).
In the case of `C[C@@H]1O[C@@H](O[C@H]2CC[C@@]3(C)C(CC[C@@H]4C3CC[C@]3(C)[C@@H](C5=CC(=O)OC5)CC[C@]43O)C2)[C@H](O)[C@H](O)[C@H]1O` (stereo partly specified), the Potency result in assay [1], in assay [2], in [8], in [3], in [4] and in [6] was “inactive” in each case. Further, the Potency entry in [7] was “inactive”. Moreover, in assay [5], the outcome was “inactive [at 25.7 µM]”. Besides, the max response in the assay with NIH3T3 was -2.8% (inactive). Further, the Potency is 1 µM (active) in the assay on C33A; 3.98 µM (active) with CAOV3; 4.47 µM (active) in the assay with CASKI; 1.26 µM (active) in the assay with Es-2; 1 µM (active) in the assay with Hek293T; 5.62 µM (active) in the assay with OV90. The Potency was 1 µM (active) with PA-1, 1 µM (active) with Tov-21-G and 0.355 µM (active) in the assay with Tov112D.
Take `CCCCn1cc(C(=O)c2cccc3ccccc23)c2ccccc21`: the Potency entry in [1], in assay [2], in assay [8], in assay [3], in assay [4] and in assay [6] was “inactive” throughout. Besides, the Potency entry (in [7]; with C33A; in the assay on CAOV3; in the assay with CASKI; in the assay with Es-2; with JEG-3) was “inactive” in each case. The Potency result with OV90, with PA-1, in the assay on Tov-21-G and in the assay with Tov112D was “inactive” in each case. Besides, the max response in the assay with NIH3T3 was 3.07% (inactive).
